± gives the standard deviation of the averaged measurements.
How the values were obtained:
[1] = system: Escherichia coli Nissle 1917; experiment: area under OmniLog respiration curve over 48 h (OmniLog units x h); higher = more growth / nutrient utilisation; extreme values may be limits of the assay; conditions: incubation: 48 h, 37 °C
[2] = system: Escherichia coli Nissle 1917; experiment: DuctApe activity index of respiration/growth curve (0 no growth to 9 maximum) (index 0-9); higher = more growth / nutrient utilisation, active = 3 or more; extreme values may be limits of the assay; conditions: incubation: 48 h, 37 °C
[3] = nutrient role: sole phosphorus source (pyruvate carbon)
[4] = nutrient role: sole sulfur source (pyruvate carbon)
[5] = nutrient role: C-Source, carbohydrate
[6] = nutrient role: C-Source, carboxylic acid
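Wherever DuctApe activity index of respiration/growth curve (0 no growth to 9 maximum) is given: biolog PM4 phosphorus and sulfur plates, tetrazolium violet dye reduction read in the OmniLog every 15 min, kinetic curves scored by DuctApe, each plate run in triplicate.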

`NC(Cc1ccc(OP(=O)(O)O)cc1)C(=O)O` (stereo in doubt) [O-Phospho-D-Tyrosine] was tested. Which “area under OmniLog respiration curve” value [1, 3] did it give?
The value was 9640 ± 360.

What about the DuctApe activity index [2, 3] of the same molecule?
The DuctApe activity index was 9 (active).

For `O=P(O)(O)O[C@H]1O[C@H](CO)[C@@H](O)[C@H](O)[C@@H]1O` [D-Mannose-1-Phosphate], which “area under OmniLog respiration curve” value [1, 3] is on record?
Its value is 9100 ± 340.

And the DuctApe activity index [2, 3]?
Its DuctApe activity index is 9 (active).

With `N[C@H](CS)C(=O)O` [D-Cysteine] as the molecule, how does the “area under OmniLog respiration curve” value [1, 4] read?
The value was 7100 ± 110.

And the DuctApe activity index [2, 4]?
The DuctApe activity index was 7.33 (active).

What does the source list for `OC[C@H]1O[C@@H](S)[C@H](O)[C@@H](O)[C@@H]1O` [1-Thio-b-D-Glucose]?
area under OmniLog respiration curve [1, 4]: 1240 ± 430; DuctApe activity index [2, 4]: 2.67 (inactive)

What does the source list for `CO[C@@H]1OC[C@@H](O)[C@H](O)[C@H]1O` [b-Methyl-D-Xyloside]?
area under OmniLog respiration curve [1, 5]: 4.72; DuctApe activity index [2, 5]: 0 (inactive)

For `CO[C@@H]1O[C@H](CO)[C@H](O)[C@H](O)[C@H]1O` [b-Methyl-D-Galactoside], which “area under OmniLog respiration curve” value [1, 5] is on record?
The value was 6290 ± 550.

What about the DuctApe activity index [2, 5] of the same molecule?
Its DuctApe activity index is 7 (active).

With `OC[C@H]1O[C@@](CO)(O[C@H]2O[C@H](CO)[C@@H](O)[C@H](O)[C@H]2O)[C@@H](O[C@H]2O[C@H](CO)[C@@H](O)[C@H](O)[C@H]2O)[C@@H]1O` [D-Melezitose] as the molecule, how does the “area under OmniLog respiration curve” value [1, 5] read?
The value was 106 ± 150.

And the DuctApe activity index [2, 5]?
Its DuctApe activity index is 1 (inactive).

For `CC(=O)C(=O)O` [Pyruvic acid], which “area under OmniLog respiration curve” value [1, 6] is on record?
Its value is 9610 ± 520.

And the DuctApe activity index [2, 6]?
Its DuctApe activity index is 9 (active).

What does the source list for `O=P(O)(O)OC[C@H]1OC(O)(CO)[C@@H](O)[C@@H]1O` (stereo partly drawn) [D-Fructose-6-Phosphate]?
area under OmniLog respiration curve [1, 5]: 9900 ± 640; DuctApe activity index [2, 5]: 9 (active)

For `OC1OC[C@@H](O)[C@H](O)[C@H]1O` (stereo partly drawn) [D-Xylose], which “area under OmniLog respiration curve” value [1, 5] is on record?
Its value is 9160 ± 580.

What about the DuctApe activity index [2, 5] of the same molecule?
The DuctApe activity index was 8.67 (active).

What does the source list for `C[N+](C)(C)CCOP(=O)(O)O` [Phosphoryl Choline]?
area under OmniLog respiration curve [1, 3]: 8840 ± 430; DuctApe activity index [2, 3]: 8.67 (active)

For `OC[C@@H](O)[C@@H](O[C@@H]1O[C@H](CO)[C@H](O)[C@H](O)[C@H]1O)[C@H](O)[C@@H](O)CO` [D-Lactitol], which “area under OmniLog respiration curve” value [1, 5] is on record?
Its value is 5600 ± 540.

What about the DuctApe activity index [2, 5] of the same molecule?
The DuctApe activity index was 7 (active).

Reference: the supplement of paper PMC9801561
